26 compounds from PubChem BioAssay (NCATS) can be followed below.

“And” between values parts separate entries of the source, which are not always exact repeats. Equal entries are not always repeated. Records with an inconclusive call do not appear. A number with no mark means an inactive call. The source made the active and inactive calls. Calls come from the whole dose curve; as a rule, active = well fitted curve in the direction sought with a large enough effect; inconclusive = small, poorly fitted or top-dose-only effect, or another doubt; inactive = no such curve, though single readings can be large; an effect the other way counts as inactive or inconclusive. Numbered stars: 1 amine (or outer) side, 2 acyl side, 3 side chain; on linkers, the order of the positions; unused ones are H or OH. Square brackets hold non-standard residues; d marks the D form. Peptide text beside a SMILES is read from it. X2 = CC(C)=CCc1cc(C(O)C(N[*:1])C(=O)[*:2])ccc1O

Assay [1] addresses Cellular tumor antigen p53 (Homo sapiens) (UniProt P04637). The assay can be described thus: Primary qHTS for small molecule compounds that upregulate eGFP-tagged delta133p53alpha (in N-terminal) cells. (AID 2060322).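 For activation: series mostly up to about 56 µM; 0% = DMSO vehicle and 100% = reference activator.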 Note: nearly all actives have a fitted effect of over 75% in size. Note: potency is the fitted concentration of half-maximal effect. The following applies: NCI-H358 eGFP-delta133p53alpha fluorescence, 24 h; activation: stronger effect = higher value. The procedure, abridged:
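NCI-H358 cells pre-induced 24 h with 10 ng/ml doxycycline to express N-terminal eGFP-delta133p53alpha, then dosed 24 h at 37C without doxycycline; fixed, Hoechst-stained, GFP intensity by laser scanning cytometry, normalized to DMSO (0%) and 57.5 uM 5-azacytidine (100%).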
On the technique in general: qHTS replaces the single test concentration by a dilution series.

Assay [2] concerns the target Aldehyde dehydrogenase, mitochondrial (Homo sapiens) (UniProt P05091). Kind of assay: qHTS for Inhibitors of the Aldehyde Dehydrogenase Family (ALDH2) Primary screen (AID 2061308).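 Note: plate controls were vehicle for no effect and reference inhibitor for full effect; nearly all actives have a fitted effect of over 55% in size.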
In assay [3] the target is Retinaldehyde dehydrogenase 3 (Homo sapiens) (UniProt P47895). Kind of assay: qHTS for Inhibitors of the Aldehyde Dehydrogenase Family (ALDH1A3) Primary screen (AID 2061315).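 Note: plate controls were DMSO vehicle for no effect and reference inhibitor for full effect.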

Cellular tumor antigen p53 (Homo sapiens), sequence (P04637 whole entry, looked up): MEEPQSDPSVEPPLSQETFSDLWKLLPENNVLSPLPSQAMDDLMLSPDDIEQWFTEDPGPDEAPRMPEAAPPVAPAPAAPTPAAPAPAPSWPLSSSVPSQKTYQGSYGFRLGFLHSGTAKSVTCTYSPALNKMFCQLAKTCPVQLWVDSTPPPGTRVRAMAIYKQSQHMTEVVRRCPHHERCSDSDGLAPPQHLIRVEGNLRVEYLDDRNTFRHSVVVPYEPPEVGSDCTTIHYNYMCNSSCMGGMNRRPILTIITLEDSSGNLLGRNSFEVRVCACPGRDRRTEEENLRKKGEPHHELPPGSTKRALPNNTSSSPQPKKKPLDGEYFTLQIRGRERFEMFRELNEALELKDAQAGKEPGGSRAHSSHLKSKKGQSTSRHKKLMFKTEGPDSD

As to `C=C1CC2[C@@]3(C)C=CC(=O)C(C)(C)C3=C(O)C(=O)[C@@]2(C)C2(C(=O)OC)C(=O)C(C)OC(=O)[C@@]12C` (stereo partly drawn), the activation in assay [1] is -3.82%. Moreover, the Potency result in assay [2] and in assay [3] was “inactive” throughout.
Consider `COc1ccc(-c2ccccc2)cc1NS(=O)(=O)c1cc(Cl)cc(Cl)c1O`, for which, in assay [1], the activation is -8.33%. For the same compound, the Potency result in assay [2] and in assay [3] was “inactive” in each case.
Take `CC(C)=CCC[C@](C)(O[C@@H]1O[C@H](CO[C@@H]2O[C@@H](CO)[C@H](O)[C@H]2O[C@@H]2OC[C@@H](O)[C@H](O)[C@H]2O)[C@@H](O)[C@H](O)[C@H]1O)[C@H]1CC[C@]2(C)[C@@H]1[C@H](O)CC1[C@@]3(C)CC[C@H](O[C@@H]4O[C@H](CO)[C@@H](O)[C@H](O)[C@H]4O[C@@H]4O[C@H](CO)[C@@H](O)[C@H](O)[C@H]4O)C(C)(C)C3CC[C@]12C` (stereo partly drawn): in assay [1], the activation was -6.87%. For the same compound, the values for the activity change, negative = inhibition in assay [2] and in assay [3] were 1.66% [at 11.2 µM] and 19.1% [at 11.2 µM], respectively.
Regarding `COc1cc2c(cc1OC)CN(C(=O)[C@@H](NCc1ccncc1)C(C)(C)C)CC2`, the activation in assay [1] is 5.25%. Also, the Potency result in assay [2] and in assay [3] was “inactive” throughout.
In the case of `CC1(C)CC[C@]2(C(=O)O[C@@H]3O[C@H](CO)[C@@H](O)[C@H](O)[C@H]3O)CC[C@]3(C)C(=CCC4[C@@]5(C)C[C@@H](O)[C@H](O)[C@@](C)(CO)C5[C@H](O)C[C@]43C)C2[C@@H]1O` (stereo partly drawn), the activation in assay [1] was -5.34%. In addition, the Potency entry in assay [2] and in assay [3] was “inactive” each time.
Take `COC(=O)C1C(c2ccc(O)cc2)C(C(=O)OC)C1c1ccc(O)cc1` (stereo not drawn): the activation in assay [1] is -16.1%. Moreover, the Potency entry in assay [2] and in assay [3] was “inactive” each time.
Regarding `CC1(C)CCCC2(C)C(CO)C3CCC2C31` (stereo not drawn), the activation in assay [1] was 24.1%. The Potency entry in assay [2] and in assay [3] was “inactive” in each case.
`OC[C@H]1O[C@@H](OC[C@H]2O[C@@H](OC/C=C/c3ccccc3)[C@H](O)[C@@H](O)[C@@H]2O)[C@@H](O)[C@@H]1O`: the activation in assay [1] was 20.5%. In addition, the Potency result in assay [2] and in assay [3] was “inactive” throughout.
On to `CC(C)CCC(=O)CC1c2ccccc2C(=O)N1c1ccc2ccc(Cl)nc2n1` (stereo not drawn), for which the activation in assay [1] is 0.477%. Also, the Potency result in assay [2] and in assay [3] was “inactive” each time.
On to `COc1cc(CCC2=NN=C(NC(=O)c3ccc(N4C[C@@H](C)N[C@@H](C)C4)cc3)C2)cc(OC)c1`, for which the activation in assay [1] is -0.333%. For the same compound, the Potency entry in assay [2] and in assay [3] was “inactive” in each case.
For the compound `COc1cc(OC)cc(C(=O)Nc2ccc(Cl)c(-c3nc4ccc(N(C)C)cc4[nH]3)c2)c1`, in assay [1], the activation was -11.5%. Also, the Potency result in assay [2] and in assay [3] was “inactive” each time.
In the case of `CCCC(CCC)C(=O)NCc1ccc2c(cnn2-c2ccccc2OC)c1`, in assay [1], the activation is -5.25%. The Potency result in assay [2] and in assay [3] was “inactive” in each case.
In the case of `CCCCCOC(=O)Nc1nc(=O)n(C2O[C@H](C)[C@@H](O)[C@H]2O)cc1F` (stereo partly drawn), the activation in assay [1] was -11.7%. Besides, the Potency result in assay [2] and in assay [3] was “inactive” each time.
Regarding `C[C@@H]1O[C@@H](OC[C@H]2O[C@@H](OCC3CCC4CC3C4(C)C)[C@H](O)[C@@H](O)[C@@H]2O)[C@H](O)[C@H](O)[C@H]1O` (stereo partly drawn), the activation in assay [1] was 16.1%. The Potency result in assay [2] and in assay [3] was “inactive” in each case.
Take `COc1ccc2c(c1)C(=O)N(CCc1ccc(S(=O)(=O)NC(=O)NC3CCCCC3)cc1)C(=O)C2(C)C`: the activation in assay [1] is -11.7% and 6.33%. Moreover, the Potency entry in assay [2] and in assay [3] was “inactive” each time.
As for `CC[C@H](C)/C=C(C)/C=C/C1=CC2=C(Cl)C(=O)[C@](C)(O)[C@H](OC(C)=O)[C@H]2CO1`, the Potency in assay [1] is 14.8 µM (active). The Potency entry in assay [2] and in assay [3] was “inactive” each time.
Turning to `O=C(CCCCCCCCC#CI)Oc1ccccc1`, the activation in assay [1] was -8.33%. The Potency entry in assay [2] and in assay [3] was “inactive” each time.
On to `C[C@@H](NC(=O)c1ccc(C#Cc2cccc(F)c2)cn1)C(C)(C)O`, for which the activation in assay [1] is -4.33%. Further, the Potency result in assay [2] and in assay [3] was “inactive” each time.
As for `CC1(C)CC2C(O)C3=C(CC(C)(O)C2C1)C(=O)OC3O` (stereo not drawn), the activation in assay [1] is 1.79%. The Potency result in assay [2] and in assay [3] was “inactive” each time.
On to `CC(=O)O[C@H]1C[C@@](O)(C(C)C)[C@@H]2[C@@H](OC(=O)c3ccc(O)cc3)CC(C)=CC[C@@]12C`, for which the activation in assay [1] is 21.4%. Moreover, the Potency result in assay [2] and in assay [3] was “inactive” throughout.
As for `CCCCn1c(-c2ccccc2)nc(-c2ccccc2)c1CN(Cc1ccc2c(c1)OCO2)Cc1ccc2c(c1)OCO2`, the activation in assay [1] is -10%. The Potency entry in assay [2] and in assay [3] was “inactive” each time.
For the compound `Cn1ccnc1CCOC(c1cc2nccc(C(=O)O)c2[nH]1)c1ccccc1Cl` (stereo not drawn), in assay [1], the activation is -5%. Further, the Potency entry in assay [2] and in assay [3] was “inactive” throughout.
Turning to `CC(C)=CCc1cc(C(O)C2NC(=O)CNC(=O)C(Cc3c[nH]c4ccccc34)NC(=O)C3CCCN3C(=O)CNC(=O)C(C(C)C)NC(=O)CNC2=O)ccc1O` (stereo not drawn) (cyclo(G[X2]GVGPW); configuration not given here), the activation in assay [1] was -8.4%. Also, the Potency result in assay [2] and in assay [3] was “inactive” in each case.
As to `Cn1nnc(-c2ccc(-c3ccc(N4C[C@H](CO)OC4=O)cc3F)cn2)n1`, the activation in assay [1] was -5.36%. The Potency result in assay [2] and in assay [3] was “inactive” each time.
Consider `C/C1=C\CC[C@]2(C)O[C@H]2C(=O)c2c(C)coc2C1`, for which the activation in assay [1] was 20.5%. Also, the Potency entry in assay [2] and in assay [3] was “inactive” throughout.
Consider `CNc1nc(Nc2cn(C(C)(C)C#N)nc2C)ncc1C(F)(F)F`, for which the activation in assay [1] is -23.2%. Moreover, the Potency result in assay [2] and in assay [3] was “inactive” throughout.
